# Measured values from PubChem BioAssay (NCI).
# The panel holds about 83,000 compounds, 20% with a hit somewhere; the sample as a whole holds those more often.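 Plates (96-well) were seeded with cells, treated with compound at one concentration, and incubated for 48 hours before percent growth was determined.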 A number with no mark means an inactive call. Calls of active or inactive are those of the source. How the source made its calls: active means growth percent below 10; inactive means the rest.
# Columns and labels:
# Assay in all cases: NCI-60 one-dose screen, 48 h (100 = growth as untreated, 0 = no growth, -100 = all killed)
# Conditions in all cases: 10 µM unless noted
# NCI-H23 lung = system: NCI-H23 lung
# NCI-H226 lung = system: NCI-H226 lung
# NCI-H322M lung = system: NCI-H322M lung
# NCI-H460 lung = system: NCI-H460 lung
# HOP-92 NSCLC = system: HOP-92 NSCLC
# NCI-H522 lung = system: NCI-H522 lung
# A549/ATCC NSCLC = system: A549/ATCC NSCLC
# 786-0 renal = system: 786-0 renal
# COLO 205 colon = system: COLO 205 colon
# HOP-62 NSCLC = system: HOP-62 NSCLC
Compound,growth (NCI-H23 lung),growth (NCI-H226 lung),growth (NCI-H322M lung),growth (NCI-H460 lung),growth (HOP-92 NSCLC),growth (NCI-H522 lung),growth (A549/ATCC NSCLC),growth (786-0 renal),growth (COLO 205 colon),growth (HOP-62 NSCLC)
CCOC(=O)C1=C(C)Nc2nnc(Nc3ccccc3)n2C1c1ccccc1 (stereo not given),72.4%,86.7%,91.2%,-28.3% (active),82.4%,79.2%,48.9%,75.5%,88.9%,
COc1ccc(-c2ccc3c4c(cccc24)C(=O)N(N2C(=O)c4cccc5cccc(c45)C2=O)C3=O)cc1,96.1%,101%,102%,102%,75.6%,97.1%,107%,99.2%,103%,
C[C@H]1[C@H](C)CC[C@]2(COC(=O)c3cccnc3)CC[C@]3(C)C(=CC[C@@H]4[C@@]5(C)CCCNC(C)(C)[C@@H]5CC[C@]43C)[C@H]12,70%,78.1%,88.3%,65.1%,67.5%,82.9%,78.6%,70.7%,43.9%,
CCOC(=O)c1c(NCC(=O)Nc2cccc([N+](=O)[O-])c2)sc2c1CCCC2,-70.8% (active),-58.1% (active),-29.2% (active),-51.5% (active),-24.7% (active),-67% (active),-13.8% (active),-32% (active),-56.2% (active),
CN(c1ccc(F)cc1)S(=O)(=O)c1ccc(-c2cnc(C3CC3)o2)cc1,30.5%,60.5%,45.6%,17.2%,81.1%,25.6%,31.1%,50.3%,6.42% (active),
COc1ccc(-c2ccnc3c(C#N)c(Nc4ccccc4)nn23)cc1OC,93%,62.6%,91.2%,92.8%,-0.0748% (active),81.4%,85.4%,85.7%,97.1%,
IP(CCCCCCCCCCSc1n(Cc2ccc3ccccc3c2)c(-c2ccccc2)c(-c2ccccc2)[n+]1Cc1ccc2ccccc2c1)(c1ccccc1)(c1ccccc1)c1ccccc1,-66.2% (active),-55.2% (active),-68.4% (active),-63.4% (active),-77.8% (active),-61.8% (active),-55% (active),-56.2% (active),-55.2% (active),
CCN1C(=O)N(CC)C2C1NN=C1SC(c3ccccc3)=CC(=O)N12 (stereo not given),33%,40.4%,50.6%,6.45% (active),44.3%,,36.3%,37.6%,-40.3% (active),
C=CCn1c(SCC(=O)Nc2cccc(C(=O)/C=C/c3cc(OC)c(OC)c(OC)c3)c2)nc2ccccc2c1=O,24.4%,75.8%,67.1%,,48.4%,39.2%,80.2%,43.7%,108%,
CC(=O)C1=NN(c2ccc(Cl)cc2)C(=O)CN1C,94.9%,105%,101%,108%,107%,95.6%,96.2%,91.2%,106%,
Nc1nc(N)c2c(n1)NC(c1ccc(Cl)cc1)CC(c1ccc(Nc3nc(NCCO)nc(Nc4ccc(Cl)cc4)n3)cc1)=N2 (stereo not given),33%,81.8%,55.6%,-57.2% (active),67.4%,25.2%,52%,28%,67.4%,
N#C/C(=C\c1ccc2ccccc2c1)C(=O)Nc1sc2c(c1C#N)CCC2,99.5%,94.1%,,104%,81.4%,96.7%,98.4%,99.6%,,106%
COc1ccc(-c2nc3cc(Cl)c(Cl)cc3n2CC(=O)N=Nc2c(O)[nH]c3ccccc23)cc1,31.4%,-8.79% (active),70.3%,30.3%,24.1%,87.9%,27.8%,100%,55%,
Fc1ccc(-c2cc3nc(C(Cl)Cl)nc(-c4cccs4)n3n2)cc1,35.2%,95%,-9.31% (active),-32.8% (active),-6.12% (active),78.9%,-14.2% (active),58.2%,-23.1% (active),
CCNCc1c(-c2cccc(OC(F)(F)F)c2)[nH]c2ccc(N3CCCC3)cc2c1=O,24.9%,37.1%,30.3%,8.9% (active),43.4%,32.5%,40.2%,28.2%,17.9%,
N#C/C(=C\c1ccc(-c2ccc(F)cc2)o1)C(=O)Nc1ncc(Cc2ccc(Cl)cc2Cl)s1,-37.2% (active),69.3%,13.8%,-74.2% (active),36.7%,-8.78% (active),-48% (active),-28.3% (active),66.8%,
Cc1cc(O)c2c(c1)C(=O)C(c1c(C)cc3c(c1O)C(=O)C=CC3=O)=CC2=O,89.9%,97.7%,110%,109%,108%,-36.9% (active),98.6%,37.4%,-19.3% (active),
Cc1cn(-c2cc(NC(=O)c3cncc(C#Cc4cnc5ccc(O[C@@H]6CCOC6)nn45)c3)cc(C(F)(F)F)c2)cn1,-46.6% (active),-16% (active),-12.7% (active),,-44.6% (active),-69.3% (active),-75.3% (active),-88.2% (active),-84.9% (active),
Clc1ccc(-c2nc3ccc(/C(=N\N=C\c4ccccc4)c4ccccc4)cc3[nH]2)cc1,95%,,92.4%,92.5%,96.3%,76.4%,81%,84.3%,,111%
COc1cc2c3c(n(CCCNC4CCC4)c(=O)c2cc1OC)-c1cc2c(cc1C3=O)OCO2,-68% (active),70.6%,,-50.4% (active),87.9%,-44.9% (active),-50.6% (active),-85.2% (active),-79.9% (active),-72.2% (active)
CCCCOc1ccc(S(=O)(=O)N2CCN(c3nccc(N4CCOCC4)n3)CC2)cc1,44.2%,58.3%,,16%,14.3%,81%,28.9%,39.1%,77.3%,
CN1CCN(c2nc(-c3csc(-c4ccncc4)n3)cc3ccccc23)CC1,71.8%,98.1%,,78.2%,15.3%,55.7%,71.1%,65.7%,39.6%,85%
O=C(NNc1nc2cc(F)cc(F)c2n2cccc12)c1ncccn1,11.2%,-2.14% (active),,6% (active),61.2%,-2.87% (active),18.7%,0.547% (active),16.9%,19.7%
N/C(=N\OC(=O)CSc1nc2ccccc2s1)c1ccc(Cl)cc1,97.7%,98%,,108%,98%,95%,103%,102%,106%,88.2%
C#C[C@]1(O)CC[C@H]2[C@@H]3CC=C4c5sc(Nc6ccc(OC)nc6)nc5CC[C@]4(C)[C@H]3CC[C@@]21C,63.1%,47.4%,,41.5%,60%,36%,55.2%,-27.6% (active),49.3%,51.7%
CC(C)C[C@H]1C(=O)O[C@H](C(C)C)C(=O)N(C)[C@@H](C(C)C)C(=O)O[C@H](C(C)C)C(=O)N(C)[C@@H](C(C)C)C(=O)O[C@H](C(C)C)C(=O)N1C,6.64% (active),20.5%,,8.47% (active),-23.2% (active),1.72% (active),12.6%,23.3%,-89% (active),14.7%
COc1cc2c3c(n(CCCNC4CCCC4)c(=O)c2cc1OC)-c1cc2c(cc1C3=O)OCO2,-62.8% (active),80.5%,,-74.4% (active),103%,54.6%,-78.8% (active),-87.9% (active),-89.9% (active),-78% (active)
CN1CCN(Cc2ccc(NC(=O)c3cncc(C#Cc4cnc5ccc(O[C@H]6CCOC6)nn45)c3)cc2C(F)(F)F)CC1,-53.5% (active),-63.8% (active),,-77.7% (active),-38.3% (active),-72.1% (active),-87.7% (active),-89.7% (active),,-77.7% (active)
